Whole data set: some 5,000 sequences, median “log2 normalized fluorescence” near 0.089, cut for the highest 2% near 0.81. Shown is part of a subset that was picked to be rich in the highest values.

Drawing on PMC5515408, “Sequence-specific DNA binding by MYC/MAX to low-affinity non-E-box motifs”, this text covers binding signal for 30 sequences.

MYC (p64);MAX (p21), in MYC:MAX, sequence (P01106 16-454, chain 1 of 2): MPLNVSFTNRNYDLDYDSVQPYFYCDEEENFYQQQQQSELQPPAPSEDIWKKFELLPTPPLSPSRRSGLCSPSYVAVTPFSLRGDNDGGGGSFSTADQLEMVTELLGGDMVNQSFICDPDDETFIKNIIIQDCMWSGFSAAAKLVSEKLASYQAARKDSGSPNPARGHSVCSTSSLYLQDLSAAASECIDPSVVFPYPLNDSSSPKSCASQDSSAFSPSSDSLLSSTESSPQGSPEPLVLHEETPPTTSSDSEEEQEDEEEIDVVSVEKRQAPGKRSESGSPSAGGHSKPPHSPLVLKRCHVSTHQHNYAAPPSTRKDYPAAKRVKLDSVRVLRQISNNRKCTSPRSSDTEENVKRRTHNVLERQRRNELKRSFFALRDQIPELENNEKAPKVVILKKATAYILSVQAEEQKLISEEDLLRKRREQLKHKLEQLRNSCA
MYC (p64);MAX (p21), in MYC:MAX, sequence (P61244 other isoform, or with tags, fused parts or gaps |, chain 2 of 2): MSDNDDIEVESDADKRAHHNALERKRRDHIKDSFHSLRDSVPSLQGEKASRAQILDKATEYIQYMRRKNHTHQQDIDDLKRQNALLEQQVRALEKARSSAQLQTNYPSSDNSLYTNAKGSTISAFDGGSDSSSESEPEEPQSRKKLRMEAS

The experiment has as its target MYC (p64);MAX (p21), in MYC:MAX (human;human, UniProt P01106-1;P61244-2 1-439;1-151, |). The experiment can be described thus: protein-binding microarray (anti-MAX antibody); PBM: 15 mM Tris-HCl pH 7.5, 100 mM KCl, 0.075% NP40, 7.5 mM beta-mercaptoethanol, 375 ng/ul BSA, 8 ng/ul poly(dA-dT):(dA-dT), 550 ng complex, 60 min, room tempe; high values mean tight binding. The settings on record: protein: recombinant;recombinant; tags: 6xHis;6xHis; copies: 1;1; label: 3' end of printed strand (linker) attached to glass slide; dsDNA, one strand shown. An outline of the steps: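 Recombinant His-tagged human MYC:MAX or MAX:MAX dimers (550 ng, expressed in E. coli) were incubated for 60 min at room temperature in Tris-KCl buffer, pH 7.5, with NP40, BSA and poly(dA-dT) competitor. The custom Agilent glass array held ~5000 unique 12-nt sequences, each spotted in triplicate and made double-stranded by primer extension. Bound protein was detected with anti-MAX and secondary antibodies and scanned at 543 nm. Binding is reported as log2 normalized fluorescence.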
With “CCGGCTCACACGCGGTTTTAATAGCTAAGATTACTATATCGACG”, the binding signal was 0.822 log2 normalized fluorescence.
For “CCGGCTGAAATGCCGTATTAATAGCTAAGATTACTATATCGACG”, the binding signal was 0.0989 log2 normalized fluorescence.
To “CCGGCTGAGCACACGTATTAATAGCTAAGATTACTATATCGACG” belongs 0.338 log2 normalized fluorescence.
The same measure for “CCGGCTGACACGTGCAGTTAATAGCTAAGATTACTATATCGACG”: 0.746 log2 normalized fluorescence; for “CCGGCCGCGACGTGGTATTAATAGCTAAGATTACTATATCGACG”: 0.471 log2 normalized fluorescence.
The same measure for “CCGGCTGAAACCGCGTATTAATAGCTAAGATTACTATATCGACG”: 0.25 log2 normalized fluorescence; for “CCGGCGGACACGTGTGATTAATAGCTAAGATTACTATATCGACG”: 0.779 log2 normalized fluorescence; for “CCGGCGACCACGTGGTATTAATAGCTAAGATTACTATATCGACG”: 0.741 log2 normalized fluorescence.
Take “CCGGCACTCACGTGGTATTAATAGCTAAGATTACTATATCGACG”: the binding signal was 0.862 log2 normalized fluorescence.
“CCGGCTGAAAGAATGTATTAATAGCTAAGATTACTATATCGACG”: the binding signal was 0.0901 log2 normalized fluorescence.
To “CCGGCTCACATGTGGTATTAATAGCTAAGATTACTATATCGACG” belongs 0.918 log2 normalized fluorescence; to “CCGGCCGCCACGTAGTATTAATAGCTAAGATTACTATATCGACG”, 0.312 log2 normalized fluorescence; to “CCGGCTGACACGTGTGTTTAATAGCTAAGATTACTATATCGACG”, 0.7 log2 normalized fluorescence.
Take “CCGGCTGACTAGTAGTATTAATAGCTAAGATTACTATATCGACG”: the binding signal was -0.00827 log2 normalized fluorescence.
The same measure for “CCGGCGGGCACGTGGTCTTAATAGCTAAGATTACTATATCGACG”: 0.929 log2 normalized fluorescence.
The same measure for “CCGGCTGGCACGTGGTTTTAATAGCTAAGATTACTATATCGACG”: 0.67 log2 normalized fluorescence; for “CCGGCGCACACGTGGTATTAATAGCTAAGATTACTATATCGACG”: 0.906 log2 normalized fluorescence; for “CCGGCTGATCATTTGTATTAATAGCTAAGATTACTATATCGACG”: 0.247 log2 normalized fluorescence.
The same measure for “CCGGCTGGCACGTGGGATTAATAGCTAAGATTACTATATCGACG”: 0.708 log2 normalized fluorescence; for “CCGGCTGACACGTGGACTTAATAGCTAAGATTACTATATCGACG”: 0.734 log2 normalized fluorescence.
Take “CCGGCTGAAAAGAGGTATTAATAGCTAAGATTACTATATCGACG”: the binding signal was -0.00138 log2 normalized fluorescence.
As to “CCGGCTCACACGGGTTATTAATAGCTAAGATTACTATATCGACG”, the binding signal is 0.461 log2 normalized fluorescence.
To “CCGGCTGACACGTGCACTTAATAGCTAAGATTACTATATCGACG” belongs 0.88 log2 normalized fluorescence; to “CCGGCTGACACGTAGAGTTAATAGCTAAGATTACTATATCGACG”, 0.293 log2 normalized fluorescence.
The same measure for “CCGGCTGACACGTGTAGTTAATAGCTAAGATTACTATATCGACG”: 0.834 log2 normalized fluorescence.
To “CCGGCTGAGTGACAGTATTAATAGCTAAGATTACTATATCGACG” belongs 0.00932 log2 normalized fluorescence; to “CCGGCTGTCATGTGGTATTAATAGCTAAGATTACTATATCGACG”, 0.631 log2 normalized fluorescence.
With “CCGGCTAACACGCGGTATTAATAGCTAAGATTACTATATCGACG”, the binding signal was 0.819 log2 normalized fluorescence.
Take “CCGGCTGAGGGCTTGTATTAATAGCTAAGATTACTATATCGACG”: the binding signal was 0.0447 log2 normalized fluorescence.
To “CCGGCTGACTCGTGCTGTTAATAGCTAAGATTACTATATCGACG” belongs 0.41 log2 normalized fluorescence.
